# Screening results (PubChem BioAssay)
# U2OS ROS induce – ROS inducers in U2OS cancer cells, primary screen, cell-based, H2DCF-DA fluorescence. U2OS ROS induction. ROS induction (% of piperlongumine), % at 10 µM. 46,000 compounds, 2% hits; in the data active means ROS induction above about 79%, passing the limit was not always enough; inconclusive means no clear call, values can overlap the other calls;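 further: 0% = DMSO vehicle median and 100% = reference compound median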
# NOMO-1 viab – NOMO-1 AML cell viability reduction, primary screen, STK33 inhibitor project, CellTiter-Glo luminescence; NOMO-1 AML viability, 72 h; inhibition, % (concentration not given with the values); 37,000 compounds, 7.5% hits; in the data active means inhibition above about 80%; inconclusive means no clear call, values can overlap the other calls
# * marks the source's active call; other numbers are inactive results; ? = inconclusive; . = not tested or not shown. The entries come from a sample that favours hits as a whole.
SMILES,U2OS ROS induce,NOMO-1 viab
CC(C)NC(=O)Nc1ccc2c(c1)CC(=O)N([C@H](C)CO)C[C@H](C)[C@H](CN(C)Cc1ccc(-c3ccccc3)cc1)O2,21,42
CN1N=C2c3ccccc3CCC2C1c1ccc(C#N)cc1 (stereo not drawn),-3,.
N#Cc1c(C(F)(F)F)cc(-c2cccs2)nc1SCC(=O)Nc1c(F)cccc1F,2,16
COCc1nc2ccccc2n1CCOc1ccc(Br)cc1,.,29
C=C1C(=O)OC2CC1C(OC(C)=O)C/C(C)=C\CC/C(C)=C\CC[C@]2(C)O (stereo partly drawn),46,111*
Cc1ccc(NS(=O)(=O)c2cc(C(=O)NCC3CCCO3)ccc2Cl)c(C)c1 (stereo not drawn),-7,-10
Cc1ccc(S(=O)(=O)Nc2cccc3c2O[C@@H](CN(C)C(=O)NC2CCCCC2)[C@@H](C)CN([C@H](C)CO)C3=O)cc1,-9,100*
COc1ccccc1OCc1nc(-c2ccccc2)cs1,-3,33
S=c1[nH]nc(COc2ccc3c(c2)CCCC3)o1,12,.
O=C(c1ccco1)N1N=C2c3ccccc3CCC2C1c1ccc(F)cc1 (stereo not drawn),85*,48
C[C@H](CO)N1C[C@H](C)[C@H](CN(C)Cc2ccc(Cl)c(Cl)c2)Oc2c(NC(=O)CCCCCC(=O)Nc3ccccc3N)cccc2C1=O,121*,114*
Cn1c(SCC(=O)c2cc(C(C)(C)C)c(O)c(C(C)(C)C)c2)nnc1-c1cccs1,9,19
C[C@H](CO)N1C[C@H](C)[C@H](CN(C)S(=O)(=O)c2cccc(F)c2)Oc2ncc(-c3cccc(C(F)(F)F)c3)cc2C1=O,31,.
COc1ccc([N+](=O)[O-])cc1NC(=O)C1(c2ccc(OC)c(OC)c2)CCOCC1,.,14
C[C@@H]1CCCCO[C@H](CN(C)CC2CCCCC2)[C@@H](C)CN([C@H](C)CO)C(=O)c2cc(NC(=O)Nc3ccc(C(F)(F)F)cc3)ccc2O1,95*,112*
C[C@@H]1CN([C@@H](C)CO)C(=O)c2cc(NC(=O)Nc3ccc(C(F)(F)F)cc3)ccc2O[C@@H]1CN(C)CC1CCCCC1,12,118*
C[C@H]1CN([C@@H](C)CO)C(=O)Cc2cc(NC(=O)CCCN(C)C)ccc2O[C@H]1CN(C)Cc1ccc(Oc2ccccc2)cc1,?,-15
C[C@H]1CN([C@@H](C)CO)C(=O)c2cc(NC(=O)C3CCCCC3)ccc2O[C@@H]1CN(C)Cc1ccncc1,-2,25
COc1cccc(-c2cc(=O)c3ccccc3o2)c1N,22,64
O=C(CCNc1ccc(Oc2ccccc2)cc1)c1ccco1,49,131*
C[C@@H]1CN([C@H](C)CO)C(=O)Cc2cc(NS(=O)(=O)c3ccc(Cl)cc3)ccc2O[C@H]1CN(C)Cc1ccc(C(=O)Nc2ccccc2N)cc1,-3,62
C[C@H](CO)N1C[C@H](C)[C@@H](CN(C)Cc2ccc(C(F)(F)F)cc2)Oc2c(NC(=O)c3ccc(-c4nccs4)cc3)cccc2C1=O,56,115*
O=c1nc2s/c(=C\c3cccs3)c(=O)n2nc1Cc1ccccc1,-9,.
CC1(C)CC[C@]2(C(=O)O)CC[C@]3(C)C(=CCC4[C@@]5(C)CC[C@H](O[C@@H]6O[C@H](C(=O)O)[C@@H](O[C@@H]7OC[C@@H](O)[C@H](O)[C@H]7O)[C@H](O)[C@H]6O)C(C)(C)C5CC[C@]43C)C2C1O (stereo partly drawn),-8,-5
Cc1noc(C)c1NC(=O)Nc1cccc2c1O[C@H](CN(C)Cc1ccc(-c3ccccc3)cc1)[C@@H](C)CN([C@H](C)CO)C2=O,58,111*
SMILES,U2OS ROS induce,NOMO-1 viab
C[C@@H]1CN([C@@H](C)CO)C(=O)c2cccc(NC(=O)CCCCCC(=O)Nc3ccccc3N)c2O[C@H]1CN(C)C,-10,32
C[C@@H]1CN([C@@H](C)CO)C(=O)c2cccc(NC(=O)Nc3ccc(F)cc3)c2O[C@H]1CN(C)Cc1ccncc1,-1,22
c1csc(-c2nnc(CSc3cccc4cccnc34)o2)c1,-7,112*
O=C(Oc1ccc(Cl)cc1)c1c(-c2ccccc2)nnc2ccccc12,12,.
N#Cc1c(-c2ccccc2)cc(-c2cccs2)nc1SCS(=O)Cc1ccccc1 (stereo not drawn),108*,.
COC(=O)c1cccc2oc3cc(CO)cc(O)c3c(=O)c12,-2,71
C[C@@H]1CN([C@H](C)CO)C(=O)c2cc(NS(=O)(=O)c3ccc(F)cc3)ccc2O[C@H]1CN(C)Cc1ccc(Oc2ccccc2)cc1,45,114*
C[C@@H]1CN([C@@H](C)CO)C(=O)c2cc(NC(=O)c3ccncc3)ccc2O[C@H]1CN(C)Cc1ccc(-c2ccccc2)cc1,6,29
O=c1cc(N2CCOCC2)oc2c1ccc1ccccc12,-2,18
C=C1C2CC[C@@]3(C)[C@H](c4ccoc4)OC(=O)C[C@]13O[C@H]1CC(=O)C(C)(C)C(CC(=O)OC)[C@@]21C (stereo partly drawn),5,14
Cc1nnc(SCc2nc(-c3ccccc3)no2)n1-c1ccccc1,-6,-11
O=C(O)Cn1ncc2c3ccccc3n(Cc3cccc(Cl)c3)c2c1=O,2,.
C[C@@H]1CN([C@H](C)CO)C(=O)CCCn2nncc2CO[C@@H]1CN(C)S(=O)(=O)c1ccc(-c2ccccc2)cc1,14,.
CCCCN1C(=O)C(O)(CC(=O)c2ccccn2)c2ccccc21 (stereo not drawn),-11,125*
C[C@@H]1CN([C@@H](C)CO)C(=O)c2cccc(NS(=O)(=O)c3ccccc3)c2O[C@@H]1CN(C)Cc1ccc(C(=O)Nc2ccccc2N)cc1,36,129*
Cc1ccc(S(=O)(=O)Nc2cncc(C(=O)NC3CCCC3)c2)cc1,-4,.
COc1ccc(CN(C)C[C@@H]2Oc3ccc(NC(=O)NC4CCCCC4)cc3CC(=O)N([C@H](C)CO)C[C@H]2C)cc1,0,18
COc1ccc(NC(=O)Nc2ccc3c(c2)CC(=O)N([C@H](C)CO)C[C@@H](C)[C@@H](CN(C)S(=O)(=O)c2ccc(OC)cc2)O3)cc1,-2,-14
C[C@H](CO)N1C[C@H](C)[C@H](CN(C)CC2CCCCC2)Oc2ccc(NC(=O)Nc3ccc(F)cc3)cc2C1=O,-4,13
COc1ccc(CN(C)C[C@@H]2Oc3ccc(NC(=O)Nc4ccc(C(F)(F)F)cc4)cc3CC(=O)N([C@H](C)CO)C[C@@H]2C)cc1,6,118*
CC(C)NC(=O)Nc1cccc2c1O[C@@H](CN(C)C(=O)NC(C)C)[C@@H](C)CN([C@@H](C)CO)C2=O,-4,6
C[C@@H]1CN([C@H](C)CO)C(=O)c2cc(NC(=O)CCC(F)(F)F)ccc2O[C@@H]1CN(C)Cc1ccc(C(=O)O)cc1,1,-19
COC(=O)c1c(NC(=S)Nc2cc3oc4ccccc4c3cc2OC)sc2c1CCC2,.,-2
C[C@@H]1CN([C@H](C)CO)C(=O)Cc2cc(NC(=O)Nc3ccccc3)ccc2O[C@@H]1CN(C)Cc1ccc(-c2ccccc2)cc1,4,107*
CC(C)NC(=O)Nc1ccc2c(c1)C(=O)N([C@H](C)CO)C[C@H](C)[C@@H](CN(C)CC1CCCCC1)O2,-10,1
C[C@@H]1CN([C@H](C)CO)C(=O)Cc2cc(NS(=O)(=O)c3ccccc3)ccc2O[C@H]1CN(C)Cc1ccc(Oc2ccccc2)cc1,68,72
